Measured values taken from PubChem BioAssay AID720 (The Scripps Research Institute Molecular Screening Center, 2007).
In all, about 97,000 compounds went through this assay and about 140 (0.14%) were called active. Many of the other results were omitted from the sample, so actives are more common in it than they were. A number with no mark means an inactive call.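 Rule for the calls: active = inhibition above the screen-wide mean inhibition plus 3 SD (cut at about 15% in these data); inactive = the rest.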

Molecular target: Ephrin type-B receptor 4 (Homo sapiens) (UniProt P54760)
Assay: EphB4-ephrin-B2 interaction antagonists, primary screen, biochemical, TNYL-RAW peptide probe, fluorescence polarization (AID 720);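 note: 0% = DMSO wells and 100% = excess unlabeled TNYL-RAW peptide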
Conditions: EphB4 LBD / TNYL-RAW-Alexa532 peptide, at 7 µM, hits give high values

Sequence of Ephrin type-B receptor 4 (Homo sapiens) (P54760 whole entry, looked up): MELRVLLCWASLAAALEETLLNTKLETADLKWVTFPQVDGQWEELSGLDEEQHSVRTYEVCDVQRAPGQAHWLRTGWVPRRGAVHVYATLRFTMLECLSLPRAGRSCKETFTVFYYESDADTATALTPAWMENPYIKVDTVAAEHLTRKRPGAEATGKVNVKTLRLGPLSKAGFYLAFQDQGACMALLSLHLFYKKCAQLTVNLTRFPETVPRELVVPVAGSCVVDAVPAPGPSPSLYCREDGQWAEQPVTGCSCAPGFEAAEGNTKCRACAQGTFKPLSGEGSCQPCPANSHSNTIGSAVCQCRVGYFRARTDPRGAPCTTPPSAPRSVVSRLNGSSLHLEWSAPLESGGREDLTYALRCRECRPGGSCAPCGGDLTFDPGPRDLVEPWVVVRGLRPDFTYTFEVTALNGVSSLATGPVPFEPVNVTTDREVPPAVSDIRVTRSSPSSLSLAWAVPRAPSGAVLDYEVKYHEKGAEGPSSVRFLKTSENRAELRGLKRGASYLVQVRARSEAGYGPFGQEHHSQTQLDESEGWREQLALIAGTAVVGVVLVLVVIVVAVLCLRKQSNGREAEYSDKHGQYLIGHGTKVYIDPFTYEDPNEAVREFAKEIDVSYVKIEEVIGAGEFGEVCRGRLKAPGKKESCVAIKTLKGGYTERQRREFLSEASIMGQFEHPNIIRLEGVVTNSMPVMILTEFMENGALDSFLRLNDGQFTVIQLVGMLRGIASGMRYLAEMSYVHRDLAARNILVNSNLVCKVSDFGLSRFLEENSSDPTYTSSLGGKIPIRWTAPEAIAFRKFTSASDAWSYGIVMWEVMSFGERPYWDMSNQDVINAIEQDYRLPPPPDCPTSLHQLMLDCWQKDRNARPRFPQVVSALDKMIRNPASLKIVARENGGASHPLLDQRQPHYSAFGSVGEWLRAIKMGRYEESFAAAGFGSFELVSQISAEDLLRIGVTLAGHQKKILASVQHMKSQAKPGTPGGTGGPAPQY

| SMILES | inhibition |
| --- | --- |
| C=CCc1ccc(OCCOc2cccc(/C=N/n3cnnc3)c2)c(OC)c1 | -1.42% |
| COCCn1c(SCc2nc3cc(OC)c(OC)cc3c(=O)[nH]2)nnc1-c1ccncc1 | 5.33% |
| COc1ccccc1NC(=O)C1CCCN(c2cc(C)nc3ncnn23)C1 (configuration not stated) | -5.56% |
| CCOC(=O)C1=C(CN2CCc3ccccc32)NC(=O)NC1c1cc(C)ccc1C (configuration not stated) | -2.91% |
| CCOC(=O)c1sc(C)c2c1NC(C)(c1cccc3ccccc13)NC2=O (configuration not stated) | 13.2% |
| O=C(Cc1ccc(S(=O)(=O)N2CCOCC2)s1)NCCC(c1ccccc1)c1ccccc1 | -2.3% |
| COc1ccc(/C(O)=C2\C(=O)C(=O)N(Cc3ccco3)C2c2ccc(OC)cc2OC)cc1 (configuration not stated) | -7.3% |
| COc1ccc(-c2csc3nc(-c4ccccc4F)oc(=O)c23)cc1OC | -10.2% |
| CCOc1cc(C(=O)Nc2c(C)ccc3nsnc23)cc(OCC)c1OCC | -8.62% |
| C=CCNC(=O)c1sc(SC)cc1-c1ccc(Cl)cc1 | -2.13% |
| O=S(=O)(N/N=C\c1cccn1-c1ccccc1)c1ccc2ccccc2c1 | -8.09% |
| O=C(N/N=C/c1ccc(O)cc1)/C(=C/c1ccc([N+](=O)[O-])cc1)NC(=O)c1ccccc1 | -1.89% |
| CCN1CCC(=NNC(=O)c2ccc(C)c([N+](=O)[O-])c2)CC1 | 8.39% |
| Cc1c(NC(=O)/C=C/C(=O)O)cccc1[N+](=O)[O-] | -6.42% |
| O=S(=O)(N1CCOCC1)N1CCN(c2ccccc2F)CC1 | 20.7% (active) |
| Cc1ccc(NC(=O)C(C)c2cccc(C(=O)c3ccccc3)c2)cc1 (configuration not stated) | -1.1% |
| CCOc1cc(N2CCOCC2)c(OCC)cc1NC(=O)COC(=O)[C@H](Cc1c[nH]c2ccccc12)NC(C)=O | 5.55% |
| O=C(CCC(=O)OCc1cccc(C(=O)Oc2ccccc2)c1)Nc1cccc2ccccc12 | 3.74% |
| O=[N+]([O-])c1ccccc1/C=N/n1c(COc2ccccc2)n[nH]c1=S | 2.36% |
| S=C(NCCC1=CCCCC1)Nc1ccccc1 | 4.71% |
| O=C(COc1ccc(Cl)cc1)N1CCN(S(=O)(=O)c2ccc(Cl)cc2)CC1 | 0.78% |
| O=C(NCc1ccccc1Cl)c1csc2c1CCCCC2 | 2.57% |
| CCOc1cc(N2CCOCC2)c(OCC)cc1NC(=O)COc1cccc2cccnc12 | 17.3% (active) |
| COc1ccc(C2=NO[C@@H]3C(=O)N(Cc4ccccc4)C(=O)[C@H]23)cc1OC | 7.58% |
| Cc1cc2nc(C)n(CCCNC(=O)Nc3ccccc3)c2cc1C | -0.81% |

| SMILES | inhibition |
| --- | --- |
| CCCCNC(=O)CSc1nc2n[nH]c(C)c2c(=N)n1-c1cccc(Cl)c1C | 6.52% |
| O=C(CNC(=O)c1cc2c(s1)CCC2)Nc1ccccc1Br | -5.12% |
| O=C(OCN1C(=O)c2ccccc2C1=O)/C(=C\c1ccco1)NC(=O)c1ccccc1 | -9.89% |
| O=C(NCCCCc1ccccc1)C1CC(c2ccc([N+](=O)[O-])cc2)=NO1 (configuration not stated) | 1.72% |
| COC(=O)c1ccc(C2C(Oc3ccccc3C)C(=O)N2CCc2ccc(OC)c(OC)c2)cc1 (configuration not stated) | -5.62% |
| NC(=O)c1c(NC(=O)CSc2nnc(-c3ccco3)n2N)sc2c1CCCC2 | 0.73% |
| CC(C)NC(=O)CSc1ccccc1C(=O)NCc1ccc2c(c1)OCO2 | 2.19% |
| Nc1ccc(C(=O)OCC(=O)NC2CCCc3ccccc32)cc1[N+](=O)[O-] (configuration not stated) | -2.7% |
| O=S(=O)(c1ccc(Br)cc1)n1ccc2ccccc21 | 6.94% |
| COC(=O)c1ccc(S(=O)(=O)N2CCC(c3nc4ccccc4o3)CC2)cc1 | 2.06% |
| Cn1c2ccccc2n2c(=O)c(=O)n(CC(=O)c3ccc(F)cc3)nc12 | 0.04% |
| CCc1nn(-c2cc(Oc3cccc4ccccc34)nc(-c3ccccc3)n2)c(N)c1C#N | -9.42% |
| CCCCOc1ccc(CSC(=N)N)cc1[N+](=O)[O-] | -6.89% |
| O=C(Cn1ccc([N+](=O)[O-])n1)NCc1cccs1 | -8.7% |
| CC(C)CNC(=S)NNC(=O)c1nn(C)cc1Cl | 7.68% |
| Clc1ccc(COn2c(-c3ccc(Cl)cc3Cl)nc3ncccc32)cc1 | 1.17% |
| COc1cccc2c1OCC1COc3c(c(=O)n(C)c(=O)n3C)C21 (configuration not stated) | 5.25% |
| O=C1CSC(c2ccc(Cl)cc2)N1 (configuration not stated) | -6.27% |
| CN(C)Cc1ccccc1C1(O)c2ccccc2CSc2ccccc21 (configuration not stated) | 2.27% |
| CCCCNC(=S)NNC(=O)c1cc(C)on1 | -0.6% |
| CCOCc1nnc(NC(=O)CSc2ccc(C)cc2)s1 | 1.51% |
| CCN(CC)C(=O)CN(c1cccc(OC)c1)S(=O)(=O)c1ccc(C)cc1 | -6.83% |
| CC(C)c1ccc(N2CCN(C(=O)c3ccccc3NC(=O)/C=C(\C(=O)O)c3ccccc3)CC2)cc1 | -2.32% |
| O=C(NCCc1ccccn1)c1cc(C(=O)C2CCCCC2)c[nH]1 | 1.78% |
| CCOc1ccc(NC(=O)CN(C)CC(=O)Nc2cccc(Cl)c2C)cc1OCC | -10.2% |

| SMILES | inhibition |
| --- | --- |
| COc1ccc(/C=C(/NC(=O)c2ccc(C)cc2)c2nc3ccccc3[nH]2)cc1OC | -1.55% |
| O=c1c2ccccc2nc2n1C1(CCCCC1)Cc1ccccc1-2 | 6.44% |
| CCCc1nnc(NC(=O)CN2C(=O)c3ccccc3S2(=O)=O)s1 | 18.1% (active) |
| Cc1ccc(NC2(C#N)C(=O)Nc3ccccc32)cc1 (configuration not stated) | 0.9% |
| Cc1cccc(N2CCN(C(=O)CN(C)S(=O)(=O)c3ccc4c(c3)CCC(=O)N4)CC2)c1C | 3.05% |
| CCCCc1nnc(NC(=O)CSc2nc(C)cc(=O)[nH]2)s1 | 0.99% |
| CCOC(=O)C1=C(c2ccccc2)N=C2SCC(=O)N2C1c1ccc(O)c(OC)c1 (configuration not stated) | 2.71% |
| CCn1nc(C)c(NC(=O)/C=C/c2ccc(OC)c(COc3ccc(Br)cc3)c2)c1C | 7.03% |
| COc1ccc(N(CC(=O)NC2CCCCC2)C(=O)CNC(=O)c2ccco2)c(OC)c1 | 0.8% |
| CCOC(=O)c1c(NC(=O)CCCN2CCOCC2)sc2c1CC(C)(C)OC2 | 7.6% |
| O=C(COC(=O)c1ccccc1NC(=O)c1ccco1)Nc1ccc2c(c1)OC(F)(F)O2 | -1.26% |
| Cc1nc(NNC(=O)c2ccccc2)cc(-c2ccccc2)n1 | 8.09% |
| OC(COCCC12CC3CC(CC(C3)C1)C2)CN1CCCCC1 (configuration not stated) | 2.92% |
| Cc1cccc(C)c1N1CCN(S(=O)(=O)N2CCOCC2)CC1 | 3.9% |
| Oc1ccc(/C=N/NC2=NCCCCC2)c(O)c1 | 2.04% |
| CCOC(=O)c1ccc2c(c1)nc(C)n2CC | -0.83% |
| COC(=O)c1ccc(NC(=O)C23CC4CC(C2)CC(n2cnc(Cl)n2)(C4)C3)cc1 | 3.33% |
| O=C1c2ccccc2C(=O)N1CCCc1nc(-c2ccccc2)no1 | 5.53% |
| O=C(C1=C(O)C(=O)N(Cc2ccccc2)C1c1cccnc1)c1ccco1 (configuration not stated) | 27% (active) |
| O=C(c1ccc(CN2CCOCC2)cc1)N1CCN(c2ccccc2F)CC1 | -2.74% |
| COC(=O)c1cccc(N(C(=O)c2ccco2)C(C(=O)NC2CCCC2)c2ccco2)c1 (configuration not stated) | -2.29% |
| CS(=O)(=O)N1CCN(c2cccc(Cl)n2)CC1 | -3.22% |
| O=C(Nc1ccccc1[N+](=O)[O-])C1C(c2ccccc2)=C1c1ccccc1 | 2.26% |
| CCOc1ccc(Nc2nc(Cc3nnc(SCC(=O)c4ccc(C)cc4)o3)cs2)cc1 | 2.63% |
| COC(=O)/C(=C\Nc1ccccc1)NC(=O)c1ccc(Cl)cc1Cl | 2.49% |

| SMILES | inhibition |
| --- | --- |
| O=C(N/N=C\c1cccc(Br)c1)c1ccccc1-n1cccc1 | 1.13% |
| COC(=O)c1ccccc1OCC(=O)N1CCN(c2ccc(Cl)cc2)CC1 | -4.75% |
| N=c1c2c3c(sc2nc2n1CCCCC2)CCCC3 | 6.43% |
| c1ccc(-n2nc3ccccc3n2)cc1 | 1.16% |
| Cc1cc(Nc2ccccc2)nc(N)n1 | -7.64% |
| Cc1ccc(-c2nn(-c3ccccc3)cc2/C=N/NC(=O)c2ccc3c(c2)OCO3)cc1 | -6.96% |
| Cc1ccc(CCN2CC(C(=O)O)CC2=O)cc1 (configuration not stated) | -3.41% |
| O=C(NC1CC1)c1ccc2c(c1)NC(=O)c1ccccc1S2 | 0.56% |
| CCC(=O)Nc1ccc(C(=O)Nc2cc(C)on2)cc1 | 3.48% |
| O=C(Nc1cccc(NC(=O)c2ccco2)c1)c1cnccn1 | -6.85% |
| CSc1cc(C)n(-c2ccccc2C)c(=S)c1C(C)=O | -5.85% |
| CCCOC(=O)c1[nH]c2c(c1C)C(=O)CC(c1cccs1)C2 (configuration not stated) | 3.13% |
| Cc1ccc(SC(=O)COc2ccc(C)c(C)c2)cc1 | 3.52% |
| CCOc1cc(NC(=O)c2ccco2)c(OCC)cc1NC(=O)COc1ccccc1 | -10% |
| O=C(NCC(=O)N(Cc1cccs1)C(C(=O)NC1CCCCC1)c1ccco1)c1cccs1 (configuration not stated) | -1.39% |
| CCCOc1cc(C)c(S(=O)(=O)n2nnc3ccccc32)cc1C | -0.8% |
| CNC(=O)CN1C(=O)c2ccccc2S1(=O)=O | -4.4% |
| COc1ccc(-c2noc(-c3ccc(C)cc3)n2)cc1 | -4.98% |
| CCOC(=O)c1c(NC(=O)/C=C/c2ccco2)sc(C)c1C | 0.57% |
| CC1=NN(C(C)C)C(=O)C1 | -0.74% |
| C=CCOc1cccc(CNn2cn[nH]c2=S)c1 | -3.4% |
| Cc1[nH]n(-c2ccccc2)c(=O)c1CCOC(=O)c1ccc(C(F)(F)F)cc1 | 5.95% |
